# Out of some 3,400 compounds screened, about 840 (25%) were called active. Roughly 11% stayed inconclusive and do not appear here. These entries were drawn from the full list. Potency and affinity values are given separately. Values without a mark were called inactive.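 How the source made its calls: active means fitted half-maximal concentration of signal decrease at or below twice the sample's top tested concentration; inconclusive means flat curve between -70 and -30 percent, or poor fit; inactive means flat within 30 percent, signal rise, or potency above limit.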
# Assay: inhibitors of Toxoplasma growth in IFN-γ-primed HeLa – cell-based, ME49Luc, luciferase, 72 h, dose response (AID 1259418)
# Settings: T. gondii ME49Luc in IFN-y HeLa, hits give low values, -100% = high-dose IFN-γ control wells; at 19.5 µM unless noted
row,SMILES,max activity
1,Cc1ccc(-c2coc(-c3ccc(NC(=O)Nc4cc(C)cc(C)c4)cc3)n2)cc1,-13.8% [at 0.68 µM]
2,CCc1nc(OCC(=O)Nc2cc(C)cc(C)c2)c2ccccc2n1,9.9% [at 10 µM]
3,COc1ccccc1N(Cc1nc(-c2ccccc2)oc1C)S(=O)(=O)c1ccc(C)cc1,13.3% [at 0.16 µM]
4,COc1ccc(S(=O)(=O)N(Cc2nc(-c3ccccc3)oc2C)c2ccccc2OC)cc1,-10.3% [at 5 µM]
5,c1cnc(N2CCC(Oc3cnccn3)CC2)nc1,28.4% [at 10 µM]
6,CCc1ccccc1NC(=O)Nc1ccc(-c2nc(-c3ccc(C)cc3)co2)cc1,-15.7% [at 0.68 µM]
7,CCOc1ccc(CC(=O)N2CCC3(CC2)Nc2cc(OC)ccc2-n2cccc23)cc1OCC,-11.1% [at 10 µM]
8,COc1ccc(CNc2nc(SCc3cc(=O)n4cc(Cl)ccc4n3)nc3ccccc23)cc1,14.6% [at 5 µM]
9,COCC#Cc1ccc([C@@H]2[C@H]3CN(C(=O)C4CCCCC4)CC(=O)N3[C@H]2CO)cc1,27.9%
10,COCC#Cc1ccc([C@@H]2[C@@H](CO)N3C(=O)CN(C(=O)c4ccncc4)C[C@@H]23)cc1,31.2%
11,COCC#Cc1ccc([C@H]2[C@@H](CO)N3C(=O)CN(C(=O)C4CCCCC4)C[C@@H]23)cc1,51.9%
12,COCC#Cc1ccc([C@@H]2[C@@H](CO)N3C(=O)CN(C(=O)c4ccncc4)C[C@H]23)cc1,28.6%
13,COc1ccc(NC(=O)Nc2ccc(-c3nc(-c4ccc(C)cc4)co3)cc2)cc1Cl,83.9%
14,COc1cccc(NC(=O)CCC2Nc3c4ccccc4nc(=S)n3C2=O)c1 (stereo not drawn),16.8% [at 0.68 µM]
15,Cc1ccc(Cl)cc1N(CC(=O)Nc1c(F)cccc1F)S(C)(=O)=O,6.87%
16,Cc1sc(-c2nc(C(C)C)cs2)cc1S(=O)(=O)N1CCC(C)CC1,11.7%
17,Cc1ccccc1-c1nc(CN2CCN(C(=O)Nc3cccc(Cl)c3)CC2)c(C)o1,10.5% [at 5 µM]
18,Cc1ccc(-c2nc3c(s2)CN(C(=O)Nc2cccc(C)c2C)CC3)cc1,22.5% [at 5 µM]
19,CC(=O)NCCNC(=O)CC1Nc2c3ccccc3nc(=S)n2C1=O (stereo not drawn),32%
20,COc1ccccc1CNc1nc(-c2ccc(Cl)cc2)nc2ccccc12,9.39% [at 0.35 µM]
21,Cc1oc(-c2ccccc2)nc1Cn1nnc(-c2nc(-c3cccc(Br)c3)no2)c1C,5.37% [at 0.16 µM]
22,Cc1nc(CCNC(=O)C2CCN(S(=O)(=O)c3cccc(Cl)c3C)CC2)cs1,-10.4% [at 5 µM]
23,CCCCc1ccc(Nc2ncnc3c2cnn3-c2ccc(OC)cc2)cc1,8.01% [at 5 µM]
24,Cc1cccc(C)c1NC(=O)CN1CCC2(CC1)N=C(c1cccc(F)c1)C(=O)N2,21.4% [at 0.35 µM]
25,COc1cc(NC(=O)COc2nc(C)nc3ccccc23)cc(OC)c1OC,39.1% [at 0.35 µM]

row,SMILES,max activity
1,O=S(=O)(c1ccccc1F)N1CCC(c2nc3ccc(-c4ccncc4)cn3n2)CC1,-8.38% [at 0.16 µM]
2,O=C(C1CCOCC1)N1CC(=O)N2[C@@H](CO)[C@H](c3ccc(/C=C/c4ccccc4)cc3)[C@@H]2C1,16.6%
3,CC(C)NC(=O)N1CC(=O)N2[C@H](CO)[C@H](c3ccc(/C=C/c4ccccc4)cc3)[C@@H]2C1,15.1%
4,CC(C)c1ccc(-c2nc3c([nH]2)c(=O)n(C)c(=O)n3C)cc1,36.8%
5,COc1ccc(-c2nc(N3CCN(c4ccccc4OC)CC3)c3ccccc3n2)cc1,-19.4% [at 0.35 µM]
6,COc1ccc(-c2nc(N3CCN(c4ccccc4F)CC3)c3ccccc3n2)cc1,-17% [at 0.35 µM]
7,COc1ccc(CCNc2ncnc3c2cnn3-c2ccc(C)cc2C)cc1OC,-45% [at 0.16 µM]
8,CCc1nc(OCC(=O)Nc2ccc(F)cc2)c2ccccc2n1,24.6% [at 0.35 µM]
9,COc1ccc(-c2nc(Cn3c(=O)c4c(C)cc(C)nc4n(-c4ccccc4)c3=O)c(C)o2)cc1OC,-11.3% [at 1.35 µM]
10,COc1ccc(NC(=O)CN2CCC3(CC2)N=C(c2ccc(Cl)cc2)C(=O)N3)cc1,-12.9% [at 0.68 µM]
11,Cc1ccc(NC(=O)CN2CCC3(CC2)N=C(c2cccc(F)c2)C(=O)N3)cc1F,-40.4%
12,CCc1ccccc1NC(=O)N1CCc2nc(-c3ccc(OC)c(OC)c3)sc2C1,6.34%
13,CCC(=O)N1CCC2(CC1)Nc1ccc(C)c(C)c1-n1cccc12,-7.02% [at 5 µM]
14,Cc1nc(OCC(=O)Nc2cc(F)ccc2C)c2ccccc2n1,23.1% [at 10 µM]
15,Cc1ccc(-c2coc(-c3ccc(NC(=O)c4ccc(F)cc4)cc3)n2)cc1,95.6%
16,Cc1ccc(-c2ccc([C@H]3[C@@H](CO)N4C(=O)CN(C(=O)NC(C)C)C[C@@H]34)cc2)cc1,46.5%
17,Cc1ccc(-c2ccc([C@@H]3[C@H](CO)N4C(=O)CN(C(=O)NC(C)C)C[C@@H]34)cc2)cc1,16.7% [at 5 µM]
18,COc1ccccc1NC(=O)N1CC(=O)N2[C@H](CO)[C@H](c3ccc(C#CC(C)C)cc3)[C@H]2C1,25.9% [at 5 µM]
19,COc1ccccc1NC(=O)N1CC(=O)N2[C@H](C1)[C@@H](c1ccc(C#CC(C)C)cc1)[C@@H]2CO,-17.8%
20,CCOc1ccc(-c2nc(CN3CCN(C(=O)Nc4ccccc4C(F)(F)F)CC3)c(C)o2)cc1,13.7% [at 2.6 µM]
21,O=C(NCCc1csc(-c2ccccc2)n1)C1CCN(C(=O)COc2ccccc2)CC1,-18.1% [at 0.68 µM]
22,O=C(O)c1ccc(NC(=NCCc2ccccc2)N2CCN(c3ncnc4ccccc34)CC2)cc1,6.72%
23,COc1ccc(NC(=O)Nc2ccc(-c3nc(-c4ccccc4)co3)cc2)cc1,-14% [at 0.68 µM]
24,CCOc1ccccc1-c1nc(CN(c2ccccc2OC)S(=O)(=O)c2ccc(C)cc2)c(C)o1,-6.32%
25,CCOc1ccccc1-c1nc(CN(c2ccccc2)S(=O)(=O)c2ccccc2)c(C)o1,15.6%

row,SMILES,max activity
1,COc1ccccc1N(Cc1nc(-c2cccc(OC)c2OC)oc1C)S(=O)(=O)c1ccccc1,3.95%
2,COc1ccc(-c2nc(Cn3nnc(-c4nc(-c5ccccc5)no4)c3C)c(C)o2)cc1,11% [at 0.16 µM]
3,Cc1ccc(NC(=O)Nc2ccc(-c3nc(-c4ccccc4)co3)cc2)cc1C,24.4%
4,Cc1cc(-n2nnc(C(=O)N3CCC(N4CCCCC4)CC3)c2-c2ccncc2)ccc1F,-34.1%
5,Cc1ccccc1C(=O)N1CCC2(CC1)Nc1cc(F)ccc1-n1cccc12,-6.16% [at 1.35 µM]
6,COc1ccc(OCC(=O)N2CCC3(CC2)Nc2ccc(C)c(C)c2-n2cccc23)cc1,-9.59% [at 2.6 µM]
7,CCOC(=O)C1CCCN(c2nc(-c3ccc(Cl)cc3)nc3ccccc23)C1 (stereo not drawn),5.87% [at 0.35 µM]
8,Cc1noc(C)c1S(=O)(=O)N1CSC[C@@H]1C(=O)NCCc1csc(-c2ccccc2)n1,13.2% [at 1.35 µM]
9,Cc1cccc(NC(=O)Nc2ccc(-c3nc(-c4ccc(C)cc4C)co3)cc2)c1,-13.9% [at 0.16 µM]
10,COc1ccccc1-c1noc(-c2nnn(Cc3nc(-c4cccc(Cl)c4)oc3C)c2C)n1,9.3% [at 0.16 µM]
11,CCc1nc(OCC(=O)Nc2ccccc2C(F)(F)F)c2ccccc2n1,15.4% [at 2.6 µM]
12,Cc1ccc(-c2coc(-c3ccc(NC(=O)NCc4ccccc4)cc3)n2)c(C)c1,5.28% [at 0.16 µM]
13,COc1ccc(-c2nc(Cn3nnc(-c4nc(-c5ccccn5)no4)c3C)c(C)o2)cc1,-5.61% [at 10 µM]
14,COc1ccccc1-c1nc(C)c(-c2ccc(SCc3ccccc3)nn2)s1,-5.61% [at 0.68 µM]
15,COc1ccc2c(c1)NC1(CCN(C(=O)c3ccc(Br)cc3)CC1)c1cccn1-2,15.6% [at 0.68 µM]
16,Cc1cccc(Cn2c(CN3CCC(C(=O)NCCCN4CCCC4=O)CC3)cc3ccccc32)c1,13.5%
17,Cc1ccc(Cn2c(CN3CCC(C(=O)N4CCCC4)CC3)cc3ccccc32)cc1,17.8% [at 2.6 µM]
18,O=C(C1CCN(Cc2cc3ccccc3n2Cc2cccc(Cl)c2)CC1)N1CCCC1,-6.26% [at 1.35 µM]
19,O=C(NCc1cccnc1)C1CCN(Cc2cc3ccccc3n2Cc2cccc(Cl)c2)CC1,-5.31% [at 5 µM]
20,O=C(NCCN1CCCC1)C1CCN(Cc2cc3ccccc3n2Cc2cccc(Cl)c2)CC1,-8.03% [at 1.35 µM]
21,O=C(NCCCN1CCCC1=O)C1CCN(Cc2cc3ccccc3n2Cc2ccccc2)CC1,-6.87% [at 2.6 µM]
22,CC(C)C(=O)Nc1ccc(-c2nc(-c3ccccc3)co2)cc1,-22.2% [at 10 µM]
23,Cc1ccc(OCC(=O)Nc2ccc(-c3nc(-c4cc(C)ccc4C)co3)cc2)cc1,6.76% [at 10 µM]

# Reference: PubChem BioAssay AID1259418 (Broad Institute, 2018)
